# Laboratory results: PubChem BioAssay (NCI)
# The panel holds about 83,000 compounds, 20% with a hit somewhere; the sample as a whole holds those more often.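 Single-dose data. Exposure time 48 hours. Values below 10 considered active.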 Unmarked numbers belong to inactive results. Calls of active or inactive are those of the source.
# How the values were obtained:
# Assay in all cases: NCI-60 one-dose screen, 48 h (100 = growth as untreated, 0 = no growth, -100 = all killed)
# HCT-15 colon = settings: 10 µM unless noted
# HT29 colon = settings: 10 µM unless noted
# SNB-75 CNS = settings: 10 µM unless noted
# PC-3 prostate = settings: 10 µM unless noted
# SK-MEL-5 melanoma = settings: 10 µM unless noted
# UACC-62 melanoma = settings: 10 µM unless noted
# LOX IMVI melanoma = settings: 10 µM unless noted
# SK-MEL-28 melanoma = settings: 10 µM unless noted
# SK-MEL-2 melanoma = settings: 10 µM unless noted
# EKVX NSCLC = settings: 10 µM
# SN12C renal = settings: 10 µM unless noted
# UO-31 renal = settings: 10 µM unless noted
# TK-10 renal = settings: 10 µM unless noted
# ACHN renal = settings: 10 µM unless noted
# CAKI-1 renal = settings: 10 µM unless noted
# A498 renal = settings: 10 µM unless noted
# CCRF-CEM leukemia = settings: 10 µM
# MOLT-4 leukemia = settings: 10 µM unless noted
# SNB-19 CNS = settings: 10 µM unless noted
# U251 CNS = settings: 10 µM unless noted
SMILES,growth (HCT-15 colon),growth (HT29 colon),growth (SNB-75 CNS),growth (PC-3 prostate),growth (SK-MEL-5 melanoma),growth (UACC-62 melanoma),growth (LOX IMVI melanoma),growth (SK-MEL-28 melanoma),growth (SK-MEL-2 melanoma),growth (EKVX NSCLC),growth (SN12C renal),growth (UO-31 renal),growth (TK-10 renal),growth (ACHN renal),growth (CAKI-1 renal),growth (A498 renal),growth (CCRF-CEM leukemia),growth (MOLT-4 leukemia),growth (SNB-19 CNS) [%],growth (U251 CNS)
COc1cc2ncnc(-n3ncc4cc(NC(=O)Nc5ccc(Cl)c(Cl)c5)ccc43)c2cc1OC,-35.7% (active),-16.7% (active),-57.7% (active),-57.1% (active),-82.8% (active),-68.5% (active),-77.7% (active),-70.9% (active),-26.6% (active),-16.1% (active),3.99% (active),-17.2% (active),-14.1% (active),-61.6% (active),8.96% (active),-22.7% (active),22.3%,9.19% (active),,
COc1ccc2cn3c4ccc(O)cc4[nH]c(=O)c3c2c1,17.8%,-89.2% (active),,,10.9%,34.9%,24.4%,24.8%,,39%,51.7%,23.6%,-2.48% (active),28.3%,16.9%,24.5%,29.2%,15.2%,19.7,5% (active)
COC(=O)c1cc(O)c2cc3c(cc2c1-c1cc(OC)c(OC)c(OC)c1)OCO3,23.6%,-9.35% (active),,,3.09% (active),44.2%,,51.5%,,55.8%,34.1%,44.8%,43.2%,36.8%,30.2%,45.6%,8.87% (active),35.3%,36.9,42.3%
Nc1nc(-c2cccc(Br)c2)cc(-c2cc3ccccc3oc2=O)n1,106%,117%,,122%,89.7%,101%,95.8%,126%,,93.9%,99.9%,64.2%,74.8%,98.2%,92%,123%,77.1%,82.4%,109,106%
CC(C)OC(=O)c1ccc2n1CCCc1cnc(Nc3ccccc3)nc1-2,43.7%,72.5%,98.6%,75.7%,,64.7%,78.7%,92.9%,66.3%,57.6%,81.7%,64.2%,85.3%,74.8%,65.6%,63.5%,72.3%,73.8%,,76.4%
COC(=O)C(C(=O)OC)C(Br)C(Br)C(Br)c1ccccc1 (stereo not drawn),79.7%,,87.4%,101%,91.5%,80.9%,-16% (active),106%,,,97.9%,77.7%,,17.9%,,116%,-28.9% (active),63.8%,100,94.8%
Cc1cc2cn3c4ccc(O)cc4nc(N)c3c2cc1C,7.85% (active),-65.6% (active),,25.4%,-62.4% (active),46.9%,27.4%,-4.38% (active),,37.2%,44.6%,6.2% (active),5.03% (active),7.58% (active),-4.28% (active),,11.5%,5.17% (active),29.1,-5.52% (active)
COc1ccc(C(=O)N2N=C(c3ccc(Br)cc3)CC2c2cn(-c3ccccc3)nc2-c2ccccc2)cc1 (stereo not drawn),58.9%,,70.4%,36.1%,92.3%,74.7%,44.5%,61.2%,,78.5%,58.9%,84.5%,,87.8%,75%,89.1%,67.9%,46.1%,65.3,6.67% (active)
CCCCCC(=C/c1ccccc1)/C=N/N=C(N)N,-37.8% (active),-66.3% (active),56.6%,37.8%,-91.5% (active),,-37.6% (active),-90.2% (active),-55.7% (active),46.1%,,-53.2% (active),72.9%,1.62% (active),,,15.7%,8.92% (active),,
COc1cc2cn3c4ccc(O)cc4[nH]c(=O)c3c2cc1OC,23.3%,-70.2% (active),,66.4%,-90.7% (active),-9.19% (active),0.607% (active),11.5%,,18.4%,37%,-32.2% (active),-22.6% (active),-26% (active),-51.7% (active),-20.6% (active),5.83% (active),-9.94% (active),30.9,12%
COc1cc(-c2nn(-c3ccc(NC(=O)c4ccc(Cl)c(Cl)c4)cc3)cc2-c2ccncc2)ccc1Cl,10.9%,-14.7% (active),,68.6%,64.8%,64.4%,35.9%,67.8%,,73%,79.4%,36.3%,17.2%,74.1%,44.4%,81.4%,67.6%,28.7%,85.9,48.7%
C=CN(C)S(C)(=O)=O,,72.1%,32.6%,16.9%,12.1%,43%,29.7%,38.7%,-8.09% (active),,42.5%,18.2%,53.2%,39.5%,-7.94% (active),105%,16.9%,30.1%,50.1,19.2%
COc1cc2ncnc(-n3ncc4cc(NC(=O)Nc5ccc(Cl)c(C)c5)ccc43)c2cc1OC,103%,73.6%,82.7%,65.6%,88%,88.9%,,80.5%,92.5%,97.7%,98.8%,100%,95.9%,103%,92.7%,101%,102%,84%,,
C/C(=C\c1ccc2ccccc2c1)[N+](=O)[O-],,-9.28% (active),78%,25.3%,71.3%,78.2%,-80.9% (active),37%,4.49% (active),,89.6%,-80.1% (active),-47% (active),-74.1% (active),-79.2% (active),103%,-25.4% (active),-1.16% (active),90.6,72.7%
COc1cc(-c2nn(-c3ccc(NC(=O)Nc4cc(C(F)(F)F)cc(C(F)(F)F)c4)cc3)cc2-c2ccncc2)ccc1Cl,6.27% (active),-30.2% (active),,10.6%,-71% (active),3.75% (active),-1.69% (active),5.41% (active),,-1.64% (active),17.3%,-7.1% (active),-32.5% (active),4.08% (active),-12.5% (active),-1.9% (active),16.6%,7.23% (active),26.7,7.85% (active)
Oc1ccccc1\C=N/N=C/C=C/c1ccccc1,103%,92.3%,88.4%,89.7%,,93.2%,91.1%,111%,92.7%,94.5%,88%,51.7%,130%,104%,96.7%,78%,7.53% (active),55.3%,,99.5%
CC(=O)N1CCN(CCNC(=O)n2cc(-c3ccncc3)c(-c3cc(O)cc(Cl)c3)n2)CC1,51.1%,21.7%,,114%,63.6%,27.8%,68.3%,31.4%,,112%,94.4%,72.9%,62.5%,76.9%,99%,93.1%,71.6%,67.3%,106,80.1%
